FXIa single inh: blocks human coagulation factor XIa activity; P03951; purified human FXIa, fluorogenic AMC substrate cleavage; inhibition, % at 10 µM; 0.3% of 33,000 active; AID 687;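 active means inhibition above 40% in the primary screen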;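 further: 0% = enzyme without compound and 100% = blank wells lacking enzyme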
Target sequence (P03951 19-387 limits assumed): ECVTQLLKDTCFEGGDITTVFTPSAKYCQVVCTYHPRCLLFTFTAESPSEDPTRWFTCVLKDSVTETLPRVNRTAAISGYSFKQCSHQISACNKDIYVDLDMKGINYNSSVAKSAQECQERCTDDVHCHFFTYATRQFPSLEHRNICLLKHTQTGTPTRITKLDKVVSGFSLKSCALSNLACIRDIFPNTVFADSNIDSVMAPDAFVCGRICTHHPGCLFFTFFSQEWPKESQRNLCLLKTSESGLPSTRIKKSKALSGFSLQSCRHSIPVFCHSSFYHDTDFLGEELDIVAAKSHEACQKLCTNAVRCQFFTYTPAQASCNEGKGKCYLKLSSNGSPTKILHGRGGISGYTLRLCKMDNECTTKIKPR
Target sequence (P03951 388-625 limits assumed): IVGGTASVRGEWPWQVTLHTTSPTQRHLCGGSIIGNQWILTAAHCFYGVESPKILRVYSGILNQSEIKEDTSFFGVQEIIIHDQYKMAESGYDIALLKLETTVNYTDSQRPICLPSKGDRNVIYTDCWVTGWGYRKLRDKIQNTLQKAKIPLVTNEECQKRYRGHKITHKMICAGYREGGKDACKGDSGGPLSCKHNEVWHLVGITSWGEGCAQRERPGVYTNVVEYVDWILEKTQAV
FXIIa single: inhibitors of human coagulation factor XIIa; inhibition, % at 10 µM; 0.2% of 33,000 active; P00748; AID 701; purified human FXIIa, AMC substrate fluorescence, 2 h; in the data active means inhibition above about 30%;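 further: 0% = enzyme with vehicle only and 100% = no enzyme blank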
Numbers without * were called inactive; nt = no result given. Shown is part of a subset that was picked to be rich in hits.

SMILES | FXIa single inh | FXIIa single
COc1ccc2c(c1)c(=O)oc1cc(OCC(=O)N3CCc4ccccc4C3)ccc12 | -4.6 | -1.4
Cc1ccc(-n2c(CNc3ccc(F)cc3)nnc2SCC(N)=O)cc1 | -1.8 | 4.6
O=C(NCCSCc1ccccc1)c1ccc(C2SCC(=O)N2Cc2ccccc2)cc1 (stereo unspecified) | -6.4 | -0.5
CC(=O)Oc1cc(OC(C)=O)c2c(C)cc(=O)oc2c1 | -4.4 | -1.4
CCCn1c(SCc2ccon2)nc2ccccc2c1=O | -1.9 | 8.2
CC1CCCC(C)N1C(=O)CSc1nnc(COc2ccccc2)n1-c1ccccc1 (stereo unspecified) | -2.8 | 5.3
Cc1ccc(C(=O)n2nc(-c3cccnc3)nc2N)cc1 | 42.5* | 92.0*
O=S(=O)(Cc1ccccc1)N1CCC(c2nc(-c3cccs3)no2)CC1 | 45.6* | -10.2
Cc1cccc(N2CCN(C(=O)n3ccnc3)CC2)c1C | -7.3 | 6.2
CCCC1CCc2c(sc(N)c2C(N)=O)C1 (stereo unspecified) | 52.3* | 7.2
CCC1CC2CC(NC(C)=O)C1C2 (stereo unspecified) | 47.4* | 3.6
N#Cc1cc2c(nc1SCC(=O)Nc1sc3c(c1C#N)CCC3)CCC2 | 41.5* | 2.1
Cc1cccc(-n2cnc(C(=O)N/N=C/c3ccccc3)c2)n1 | -6.9 | 10.5
CCOc1ccccc1OC(=O)c1ccco1 | 4.1 | 4.6
CC1=C(C(=O)OC(C)C)C(c2coc3ccccc3c2=O)C2=C(CCCC2=O)N1 (stereo unspecified) | 50.4* | 7.4
FC(F)(F)c1cnc(Oc2ccccc2-c2nnco2)c(Cl)c1 | -4.2 | 6.9
CCOC(=O)Cc1csc(SCC(=O)Nc2cc(Cl)ccc2Oc2ccccc2)n1 | -3.0 | 1.9
Cc1ccc(S(=O)(=O)NCC2CCC(C(=O)O)CC2)cc1 (stereo unspecified) | -6.5 | 5.3
COc1ccc(-c2nc(N)n(C(C)=O)n2)cc1 | -1.9 | 27.1
Cc1ccc(-n2c(SCC(N)=O)nnc2-c2ccc(S(=O)(=O)N3CCCCC3)cc2)c(C)c1 | -5.8 | 5.4
N#Cc1cc2c(nc1SCC(=O)Nc1sc3c(c1C#N)CCC3)CCCCCC2 | -5.3 | 7.1
FC(F)(F)c1cnc(Oc2ccc(-c3nnco3)cc2)c(Cl)c1 | -0.8 | 30.8*
COc1ccc(CN(C)C2CCCCC2)c(C)c1C | -10.6 | 6.2
O=C(Nc1ccc(N2CCN(C(=O)c3ccccc3)CC2)cc1)c1ccc2c(c1)OCO2 | 36.0 | nt
CCOC(=O)c1sc(NS(=O)(=O)c2ccccc2Cl)nc1C | 28.3 | -12.3
SMILES | FXIa single inh | FXIIa single
CC(=O)Oc1ccc2c(C)cc(=O)oc2c1 | 6.4 | 32.2*
CCCC(=O)N(CCc1ccc(OC)cc1)Cc1nc2ccccc2c(=O)[nH]1 | 2.5 | 12.6
CC1CC(C)CN(C(=O)c2ccc3c(c2NCCO)C(=O)c2ccccc2C3=O)C1 (stereo unspecified) | 26.2 | -11.6
O=C(Oc1ccc(Cl)c2cccnc12)c1ccco1 | 7.3 | 36.8*
COc1ccc(C(CC(=O)O)NC(=O)COc2ccc(C)cc2)cc1OC (stereo unspecified) | 17.8 | -8.7
COc1cccc(CSc2nc3sc(C)c(C)c3c(=O)n2Cc2ccco2)c1 | 1.0 | 3.4
Cc1nc2cccc(C)n2c(=O)c1Cl | 0.3 | 6.9
CC(NC(=O)C1CCCN(C(=O)N(C)C)C1)c1ccccc1 (stereo unspecified) | -1.4 | 11.6
Cc1ccc(-c2n[nH]c(=O)c3ccccc23)cc1S(=O)(=O)N(C)CCO | 17.8 | -12.7
COc1ccc(Cl)cc1S(=O)(=O)N1CCCC1 | -10.2 | 3.6
CC(C)CN(CC(C)C)C(=O)CC(=O)NC(=O)c1ccc(Cl)cc1 | 4.6 | 4.4
COC(=O)c1cc(CN2CCN(c3ccccc3C)CC2)ccc1O | 10.4 | 2.8
O=C(O)Cc1ccc(C(=O)c2ccccc2F)s1 | -3.8 | 13.9
Cc1ccc(C(C(=O)NC2CCCCC2)N2CCN(C(=O)c3ccco3)CC2)cc1 (stereo unspecified) | 0.5 | 1.5
CC(N)(Cc1ccc(O)cc1)C(=O)O (stereo unspecified) | -2.6 | 3.7
Cc1cc(C)c2c(N)c(S(=O)(=O)Cc3ccccc3)sc2n1 | 7.5 | 5.0
CCc1cccc(CC)c1NC(=O)CN1CC(C)SC1=NC1CCCCC1 (stereo unspecified) | 7.1 | 6.1
CCCn1c(SCC(=O)Nc2ccccc2Oc2ccccc2)n[nH]c1=O | -0.5 | 3.9
CCc1ccc(CC2S/C(=C(\C#N)C(C)=O)NC2=O)cc1 (stereo unspecified) | 49.3* | 6.7
Cc1ccc(SCC(=O)NCCSC(C)(C)C)cc1 | 5.3 | 17.4
COc1ccc(Cn2nnnc2C(c2ccccc2Cl)N2CCC(C(N)=O)CC2)cc1 (stereo unspecified) | 45.4* | 2.3
CC(=O)N[C@H]1C[C@@H]1c1ccccc1 | 3.0 | 5.9
COC(=O)CSc1nnc(C)n1-c1cccc(OC)c1 | 43.3* | 1.3
Cc1cccc(N2CCN(C(=O)CCCSc3nc4ccccc4[nH]3)CC2)c1C | -24.8 | 6.9
CCOC(=O)C1=C(C)NC2=C(C(=O)CC(C)(C)C2)C1c1coc2ccccc2c1=O (stereo unspecified) | 6.6 | 5.0
SMILES | FXIa single inh | FXIIa single
COc1ccc(C(=O)N(Cc2ccccc2)Cc2cc3cc4c(cc3[nH]c2=O)OCCO4)cc1 | -9.7 | 1.7
Clc1ccccc1C(c1nnnn1Cc1ccco1)N1CCN(Cc2ccco2)CC1 (stereo unspecified) | -2.5 | 4.5
CCC(CO)NCc1ccc(OC2CCCC2)cc1 (stereo unspecified) | 65.6* | -16.9
COc1ccc2c(c1)CCc1c(C(=O)Nc3c(C)nn(Cc4ccccc4)c3C)noc1-2 | 29.0 | -9.2
Cc1ccc(-c2n[nH]c(=O)c3ccccc23)cc1S(=O)(=O)NCCO | -6.4 | 38.5*
CCn1c(=O)n(CC)c2cc(S(=O)(=O)Nc3cc(C)cc(C)c3C#N)ccc21 | -3.0 | 5.2
COc1ccc2c(c1)CCc1c(C(=O)NCc3ccc(Cl)cc3)noc1-2 | 1.6 | 81.2*
COc1ccc2c(c1)c1ccccc1n2C | 1.2 | 4.7
Cc1ccc(-c2cc(-c3ccccc3)c3c(N)c(S(C)(=O)=O)sc3n2)cc1 | -5.4 | 51.1*
COC(=O)CSc1nnc(C)n1-c1ccc(C)cc1 | -5.6 | 8.7
NS(=O)(=O)c1cc2c(cc1C(F)(F)F)NC(Cc1ccccc1)NS2(=O)=O (stereo unspecified) | 3.3 | 6.5
CCOC(=O)c1ccc(CC2S/C(=C(\C#N)C(C)=O)NC2=O)cc1 (stereo unspecified) | 2.8 | 13.2
CCOc1cccc2cc(C(N)=O)c(=NCc3ccccc3)oc12 | 51.8* | -7.9
CCOC(=O)c1c(NS(C)(=O)=O)sc2c1CCC(C)C2 (stereo unspecified) | -4.5 | 6.9
Cn1ccnc1Sc1nc2ccccc2nc1NS(=O)(=O)c1ccccc1 | 6.4 | -12.3
CC1C/C(=N\NC(=S)NC(C)C)CC(C)(C)C1 (stereo unspecified) | -9.5 | 5.6
CN(C(=O)CSc1nc(-c2ccccc2)cn1N)C(c1ccccc1)c1ccccc1 | 26.6 | -10.4
Cc1cc(OC(=O)c2ccco2)c2c(C)cc(=O)oc2c1 | 43.9* | 30.8*
O=C(C1CCC1)N(CCc1ccccc1)Cc1nc2ccccc2c(=O)[nH]1 | 1.0 | 34.1*
Cc1ccc(NS(C)(=O)=O)c(C(=O)c2ccccc2)c1 | 3.2 | 6.7
S=C(N=Nc1ccccc1)NNc1ccccc1 | -14.8 | -8.9
CCNc1nc(NCC)nc(C(=O)OCCO)n1 | 2.2 | 6.0
